Data published in PubChem BioAssay AID624098 (National Center for Advancing Translational Sciences (NCATS), 2012).
Records with an inconclusive call do not appear. Active and inactive are the calls of the source.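 The calls were made as follows: active = immobility above 50% at 10 µM after 1 hour; inconclusive = immobility from 15% to 50% at 1 hour; inactive = immobility below 15%.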

Test: Assay for General Anesthetic Phenotype in Xenopus Tadpoles
Conditions: startle-response immobility, 1 h, at 10 µM, stronger effect = higher value
Source text: Anesthetic development has remained a largely empirical process. There are growing concerns about the cognitive effects of known general anesthetics and acceleration of the onset of neurodegenerative disease. The compounds' toxicity and multiple specific binding targets in the mammalian brain [4] has made them less attractive as drug leads. This assay was designed for the in vivo follow-up testing of compounds in tadpoles. References: [1] S.L. Bianchi, T. Tran, C. Liu, S. Lin, Y. Li, J.M. Keller, R.G. Eckenhoff, and M.F. Eckenhoff, Brain and behavior changes in 12-month-old Tg2576 and nontransgenic mice exposed to anesthetics. Neurobiol Aging 29 (2008) 1002-10. Z. Xie, Y. Dong, U. Maeda, R.D. Moir, W. Xia, D.J. Culley, G. Crosby, and R.E. Tanzi, The inhalation anesthetic isoflurane induces a vicious cycle of apoptosis and amyloid beta-protein accumulation. J Neurosci 27 (2007) 1247-54. P. Honegger, and J.M. Matthieu, Selective toxicity of the general anesthetic propofol for GABAergic neurons in rat brain cell cultures. J Neurosci Res 45 (1996) 631-6. M.F. Eckenhoff, K. Chan, and R.G. Eckenhoff, Multiple specific binding targets for inhaled anesthetics in the mammalian brain. J Pharmacol Exp Ther 300 (2002) 172-9. C.A. Butts, J. Xi, G. Brannigan, A.A. Saad, S.P. Venkatachalan, R.A. Pearce, M.L. Klein, R.G. Eckenhoff, and I.J. Dmochowski, Identification of a fluorescent general anesthetic, 1-aminoanthracene. Proc Natl Acad Sci U S A 106 (2009) 6501-6. W.A. Lea, J. Xi, A. Jadhav, L. Lu, C.P. Austin, A. Simeonov, and R.G. Eckenhoff, A high-throughput approach for identification of novel general anesthetics. PLoS One 4 (2009) e7150.
Pre-limb bud Xenopus tadpoles were obtained in large batches from Nasco, Inc. Batches of 10 tadpoles were placed in 20 mm Petri dishes with approximately 20 ml of pond water ("pond water" is approximately a 20-fold dilution of Ringers saline solution). Compounds were added to the pond water from DMSO stock to obtain 100, 10 and 1 microM concentrations. Tadpoles were then incubated with these solutions for 1 hour, and then scored for "anesthesia". Anesthesia in this case is lack of movement in response to a sharp tap on the Petri dish lid, i.e., a lack of startle response. This correlates well to the loss of righting reflex in rodents and the loss of consciousness in humans. The pond water is then changed, and the return of a startle response is monitored for 24 hours. Immobility at 24 hours is considered death.
For CC(C)(C)c1ccc(-c2ccc(=O)n(CC(=O)NCCc3ccccc3)n2)cc1, the immobility was 90% (active). With COc1ccc(-c2ccc(=O)n(CC(=O)NCCc3ccccc3)n2)cc1OC the immobility was 10% (inactive). For O=C(Cn1nc(-c2ccc(OC(F)(F)F)cc2)ccc1=O)NCCc1ccccc1, the immobility was 80% (active). For CC(C)COc1ccc(-c2ccc(=O)n(CC(=O)NCCc3ccccc3)n2)cc1, the immobility was 100% (active). In the case of CCCCc1ccc(-c2ccc(=O)n(CC(=O)NCCc3ccccc3)n2)cc1, the immobility is reported as 5% (inactive). For O=C(Cn1nc(-c2ccc(F)cc2)ccc1=O)NCCc1ccccc1, the immobility was 5% (inactive). For O=C(Cn1nc(C2CC2)ccc1=O)NCCc1ccccc1, the immobility was 0% (inactive). In the case of COc1ccc(-c2ccc(=O)n(CC(=O)NCCc3ccccc3)n2)cc1, the immobility is reported as 75% (active). In the case of Cc1ccc(-c2ccc(=O)n(CC(=O)NCCc3ccccc3)n2)cn1, the immobility is reported as 0% (inactive). In the case of Cc1ccccc1-c1ccc(=O)n(CC(=O)NCCc2ccccc2)n1, the immobility is reported as 0% (inactive). With N#Cc1ccc(-c2ccc(=O)n(CC(=O)NCCc3ccccc3)n2)cc1 the immobility was 0% (inactive). With CN(C)c1ccc(-c2ccc(=O)n(CC(=O)NCCc3ccccc3)n2)cc1 the immobility was 0% (inactive). In the case of Cc1ccc(=O)n(CC(=O)NCCc2ccccc2)n1, the immobility is reported as 5% (inactive). With O=C(Cn1nc(-c2ccncc2)ccc1=O)NCCc1ccccc1 the immobility was 5% (inactive). For O=C(Cn1nc(-c2ccc3c(c2)OCO3)ccc1=O)NCCc1ccccc1, the immobility was 0% (inactive). With O=C(Cn1nc(-c2ccc(C(F)(F)F)cc2)ccc1=O)NCCc1ccccc1 the immobility was 0% (inactive). For C[S+](=O)([O-])c1ccc(-c2ccc(=O)n(CC(=O)NCCc3ccccc3)n2)cc1, the immobility was 5% (inactive). In the case of CC(C)Oc1ccc(-c2ccc(=O)n(CC(=O)NCCc3ccccc3)n2)cc1, the immobility is reported as 95% (active). In the case of CC(C)c1ccc(=O)n(CC(=O)NCCc2ccccc2)n1, the immobility is reported as 0% (inactive). For COc1ccccc1-c1ccc(=O)n(CC(=O)NCCc2ccccc2)n1, the immobility was 5% (inactive).

Same assay, conditions: startle-response immobility, 1 h, measured here: 24 h immobility, toxicity/death, at 10 µM
With CC(C)(C)c1ccc(-c2ccc(=O)n(CC(=O)NCCc3ccccc3)n2)cc1 the immobility was 10%. Work on COc1ccc(-c2ccc(=O)n(CC(=O)NCCc3ccccc3)n2)cc1OC yielded an immobility of 15%. Work on O=C(Cn1nc(-c2ccc(OC(F)(F)F)cc2)ccc1=O)NCCc1ccccc1 yielded an immobility of 10%. In the case of CC(C)COc1ccc(-c2ccc(=O)n(CC(=O)NCCc3ccccc3)n2)cc1, the immobility is reported as 0%. In the case of CCCCc1ccc(-c2ccc(=O)n(CC(=O)NCCc3ccccc3)n2)cc1, the immobility is reported as 5%. Work on O=C(Cn1nc(-c2ccc(F)cc2)ccc1=O)NCCc1ccccc1 yielded an immobility of 0%. O=C(Cn1nc(C2CC2)ccc1=O)NCCc1ccccc1 gave an immobility of 5%. Work on COc1ccc(-c2ccc(=O)n(CC(=O)NCCc3ccccc3)n2)cc1 yielded an immobility of 5%. For Cc1ccc(-c2ccc(=O)n(CC(=O)NCCc3ccccc3)n2)cn1, the immobility was 0%. In the case of Cc1ccccc1-c1ccc(=O)n(CC(=O)NCCc2ccccc2)n1, the immobility is reported as 10%. For N#Cc1ccc(-c2ccc(=O)n(CC(=O)NCCc3ccccc3)n2)cc1, the immobility was 5%. Molecule CN(C)c1ccc(-c2ccc(=O)n(CC(=O)NCCc3ccccc3)n2)cc1 has an immobility of 10%. In the case of Cc1ccc(=O)n(CC(=O)NCCc2ccccc2)n1, the immobility is reported as 15%. Work on O=C(Cn1nc(-c2ccncc2)ccc1=O)NCCc1ccccc1 yielded an immobility of 10%. O=C(Cn1nc(-c2ccc3c(c2)OCO3)ccc1=O)NCCc1ccccc1 showed an immobility of 0%. Molecule O=C(Cn1nc(-c2ccc(C(F)(F)F)cc2)ccc1=O)NCCc1ccccc1 has an immobility of 5%. C[S+](=O)([O-])c1ccc(-c2ccc(=O)n(CC(=O)NCCc3ccccc3)n2)cc1 showed an immobility of 5%. Work on CC(C)Oc1ccc(-c2ccc(=O)n(CC(=O)NCCc3ccccc3)n2)cc1 yielded an immobility of 5%. CC(C)c1ccc(=O)n(CC(=O)NCCc2ccccc2)n1 showed an immobility of 5%. Molecule COc1ccccc1-c1ccc(=O)n(CC(=O)NCCc2ccccc2)n1 has an immobility of 15%.
